The campaign covered roughly 310,000 compounds. About 14,000 (4.5%) showed an effect of 50% or more. Effects have a minus sign here. Shown is part of a subset that was picked to be rich in strong results.
Target: human ether-à-go-go-related gene (hERG) potassium channel (human, UniProt Q12809)
Test: primary screen, population patch clamp on CHO cells stably expressing hERG; higher = less effect of the substance
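Also: peak tail current of the secondary pulse compared with the same well before compound.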

Sequence of human ether-à-go-go-related gene (hERG) potassium channel (Q12809 whole entry, looked up): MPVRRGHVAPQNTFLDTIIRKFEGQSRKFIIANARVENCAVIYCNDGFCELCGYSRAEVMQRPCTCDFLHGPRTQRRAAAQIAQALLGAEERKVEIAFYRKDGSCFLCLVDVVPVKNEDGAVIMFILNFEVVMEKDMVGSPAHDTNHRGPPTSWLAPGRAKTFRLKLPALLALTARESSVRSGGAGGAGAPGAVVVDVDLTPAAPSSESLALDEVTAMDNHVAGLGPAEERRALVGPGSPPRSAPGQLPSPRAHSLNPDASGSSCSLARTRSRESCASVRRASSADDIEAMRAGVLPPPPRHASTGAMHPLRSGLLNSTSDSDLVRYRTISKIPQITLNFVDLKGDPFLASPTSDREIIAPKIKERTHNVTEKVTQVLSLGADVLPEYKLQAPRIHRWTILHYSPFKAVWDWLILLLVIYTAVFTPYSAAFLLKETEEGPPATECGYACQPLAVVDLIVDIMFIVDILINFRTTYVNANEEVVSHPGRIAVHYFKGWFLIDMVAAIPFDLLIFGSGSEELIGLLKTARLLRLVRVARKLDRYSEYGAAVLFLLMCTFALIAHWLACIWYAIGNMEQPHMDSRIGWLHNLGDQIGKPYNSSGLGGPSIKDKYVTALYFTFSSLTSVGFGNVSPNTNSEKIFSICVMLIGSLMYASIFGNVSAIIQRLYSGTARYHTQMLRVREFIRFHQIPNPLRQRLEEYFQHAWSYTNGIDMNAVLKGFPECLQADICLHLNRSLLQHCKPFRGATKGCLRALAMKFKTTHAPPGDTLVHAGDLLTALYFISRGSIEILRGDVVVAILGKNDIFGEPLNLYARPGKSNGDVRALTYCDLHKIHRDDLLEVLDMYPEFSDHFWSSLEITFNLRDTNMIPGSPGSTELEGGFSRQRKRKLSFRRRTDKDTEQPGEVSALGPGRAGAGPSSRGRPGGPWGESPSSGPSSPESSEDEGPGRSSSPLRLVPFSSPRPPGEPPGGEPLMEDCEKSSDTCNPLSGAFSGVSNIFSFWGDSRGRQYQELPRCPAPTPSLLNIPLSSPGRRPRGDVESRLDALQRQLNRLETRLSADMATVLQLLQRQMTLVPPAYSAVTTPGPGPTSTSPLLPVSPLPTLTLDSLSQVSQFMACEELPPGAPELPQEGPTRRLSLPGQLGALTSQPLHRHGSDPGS

Compared with `CCCn1nc(C(=O)NNC(=O)CCCOc2ccc(OC)cc2)c2ccccc2c1=O`, `CCCN1CCN(C(=O)c2oc3ccccc3c2NC(=O)COc2ccc(OC)cc2)CC1` is lower in “hERG current change (%, negative = inhibition) at 10uM” value: -8.53% for the first, -79.5% for the second.

Going from `Cc1ccc(NC(=O)CC(C(=O)O)c2ccccc2)cc1` (centres unmarked) to `CC(=O)Nc1c(C(=O)c2ccccc2)oc2ccccc12`, the “hERG current change (%, negative = inhibition) at 10uM” value falls from 8.15% to -10.3%.

First: COc1ccccc1/C=C/CN1CCC(Oc2ccc(C(=O)N3CCCC3)cc2)CC1
Second: O=C(c1ccc(OC2CCN(C/C=C/c3ccccc3)CC2)cc1)N1CCCC1
The “hERG current change (%, negative = inhibition) at 10uM” value of the first is higher: -24.3% for the first, -75.7% for the second.

Compared with `Cc1ccccc1CN1CCC(Oc2ccc(C(=O)N3CCCC3)cc2)CC1`, `O=C(c1ccc(OC2CCN(Cc3ccccn3)CC2)cc1)N1CCCCCC1` is lower in “hERG current change (%, negative = inhibition) at 10uM” value: -13.7% for the first, -14.9% for the second.

First: O=C(c1ccc(OC2CCN(C/C=C/c3ccccc3)CC2)cc1)N1CCCCC1
Second: O=C(COc1ccc(F)cc1)Nc1c(C(=O)N2CCC(N3CCCCC3)CC2)oc2ccccc12
The “hERG current change (%, negative = inhibition) at 10uM” value of the first is higher: -53.1% for the first, -81.1% for the second.

Going from `CCCC(=O)NC(c1ccc(Cl)cc1Cl)c1ccc2cccnc2c1O` (centres unmarked) to `O=C(NN=C1CCCC1)c1[nH]c2ccc(Cl)cc2c1-c1ccccc1`, the “hERG current change (%, negative = inhibition) at 10uM” value rises from 0.094% to 7.13%.

Going from `CC(=O)Cc1c(C(=O)O)c(C)nn1-c1ccccc1` to `CC(=O)c1oc2ccccc2c1NC(=O)CN1CCCCC1.Cl`, the “hERG current change (%, negative = inhibition) at 10uM” value falls from 21.5% to 7.19%.

Going from `O=[N+]([O-])/C=C/c1ccc2c(ccn2Cc2ccccc2)c1` to `O=[N+]([O-])c1cc(N=Nc2ccc3ccccc3c2)ccc1O`, the “hERG current change (%, negative = inhibition) at 10uM” value falls from 15.8% to 12.8%.

First: COc1ccc(OCC(=O)Nc2ccccc2C(=O)N2CCCC2)cc1
Second: COc1ccc(OCC(=O)Nc2c(C(=O)N3CCN(C)CC3)oc3ccccc23)cc1
The “hERG current change (%, negative = inhibition) at 10uM” value of the first is higher: -7.38% for the first, -42% for the second.

Going from `COc1ccc(N2CCN(C(=O)c3oc4ccccc4c3NC(=O)CCc3cc(OC)no3)CC2)cc1` to `COc1ccc(OCC(=O)Nc2c(C(=O)N3CCC(N4CCCCC4)CC3)oc3ccccc23)cc1`, the “hERG current change (%, negative = inhibition) at 10uM” value falls from -10.4% to -87.7%.

Compared with `O=C(COc1ccccc1)Nc1c(C(=O)N2CCC(N3CCCCC3)CC2)oc2ccccc12`, `CC(C)CC(=O)Nc1c(C(=O)N2CCN(Cc3ccccc3)CC2)oc2ccccc12` is higher in “hERG current change (%, negative = inhibition) at 10uM” value: -69% for the first, -20.9% for the second.

Going from `CCCN1CCN(C(=O)c2oc3ccccc3c2NC(=O)C2CC2)CC1` to `CN1CCN(CC(=O)Nc2c(C(=O)C3CC3)oc3ccccc23)CC1`, the “hERG current change (%, negative = inhibition) at 10uM” value falls from -42.6% to -52.4%.

Going from `COc1ccccc1C(=O)Nc1c(C(=O)N2CCN(C)CC2)oc2ccccc12` to `CN1CCN(CC(=O)Nc2c(C(=O)c3ccccc3)oc3ccccc23)CC1`, the “hERG current change (%, negative = inhibition) at 10uM” value falls from -45.2% to -78.9%.

Going from `N#Cc1ccccc1OCC(=O)Nc1c(C(=O)C2CC2)oc2ccccc12` to `O=C(CN1CCCC1)Nc1c(C(=O)C2CC2)oc2ccccc12`, the “hERG current change (%, negative = inhibition) at 10uM” value falls from 2.52% to -9.92%.

Going from `COCC(=O)Nc1c(C(=O)N2CCCC2)oc2ccccc12` to `O=C(CN1CCOCC1)Nc1c(C(=O)C2CC2)oc2ccccc12`, the “hERG current change (%, negative = inhibition) at 10uM” value falls from 1.46% to -6.8%.

Compared with `CCCCC[C@H](O)/C=C/[C@@H]1[C@@H](C/C=C\CCCC(=O)O)[C@@H](O)C[C@H]1O.NC(CO)(CO)CO`, `CCCC[N+]12C3C[C@H](C4[C@H](O)[C@]5(C[C@@H]41)c1ccccc1N(C)[C@@H]35)[C@H](CC)[C@H]2O.[I-]` (some centres unmarked) is lower in “hERG current change (%, negative = inhibition) at 10uM” value: 9.22% for the first, -56.4% for the second.

Compared with `COc1ccccc1CC(=O)N(CCC1=CCCCC1)c1c(N)n(Cc2ccccc2)c(=O)[nH]c1=O`, `COCCN(CC(=O)NCc1ccccc1)C(=O)CCC(=O)Nc1ccccn1` is higher in “hERG current change (%, negative = inhibition) at 10uM” value: -12% for the first, 4.54% for the second.

First: CCn1c(CCC(=O)N(C)CC(=O)Nc2cccc(F)c2)nc2cc(S(=O)(=O)N(C)C)ccc21
Second: Cc1cc(C(=O)CSc2nc(N)cc(=O)[nH]2)c(C)n1CCc1ccc(F)cc1
The “hERG current change (%, negative = inhibition) at 10uM” value of the first is lower: -19.3% for the first, 1.93% for the second.

First: CC(=O)C1=C(O)C(=O)N(c2cccc(Br)c2)C1c1ccc(Br)cc1 (centres unmarked)
Second: COc1ccc(C(=O)c2oc3ccc(OC)cc3c2NC(C)=O)cc1
The “hERG current change (%, negative = inhibition) at 10uM” value of the first is lower: 15.8% for the first, 27.6% for the second.

Going from `CCOC(=O)N1CCN(S(=O)(=O)/C=C/c2ccccc2)CC1` to `COC(=O)Cn1cnc2sc(C)c(S(=O)(=O)N3CCN(c4ccccc4OC)CC3)c2c1=O`, the “hERG current change (%, negative = inhibition) at 10uM” value rises from -17.5% to -5.55%.

Compared with `Cc1c(Cl)cccc1NC(=O)CNC(=O)c1ccc(F)cc1`, `Cc1ccc(NC(=O)Nc2nnc(Cc3ccc(F)cc3)s2)cc1` is lower in “hERG current change (%, negative = inhibition) at 10uM” value: 27.4% for the first, 14% for the second.

Going from `COc1ccc(-c2nc(CS(=O)CC(=O)NC(C)CCc3ccccc3)c(C)o2)cc1OC` (centres unmarked) to `COc1ccc2oc(C(=O)c3ccccc3)c(N)c2c1`, the “hERG current change (%, negative = inhibition) at 10uM” value rises from -16.8% to 4.76%.

Compared with `CCC1C2CC3C4N(C)c5ccccc5C45CC(C2C5O)N3[C@@H]1O` (some centres unmarked), `CC[C@H]1C2C[C@H]3[C@@H]4N(C)c5ccccc5C45C[C@H](C2[C@H]5O)N3[C@@H]1O` (some centres unmarked) is lower in “hERG current change (%, negative = inhibition) at 10uM” value: -28.5% for the first, -43.8% for the second.

First: Cc1ccc(C(=O)c2oc3ccc(Cl)cc3c2NC(=O)CN2CCN(C)CC2)cc1
Second: COc1ccc2oc(C(=O)c3ccccc3)c(NC(=O)CN3CCN(C)CC3)c2c1
The “hERG current change (%, negative = inhibition) at 10uM” value of the first is lower: -74.3% for the first, -59.8% for the second.

First: CC(=O)Nc1c(C(=O)O)oc2ccc(Cl)cc12
Second: NC(=O)c1oc2ccc(Cl)cc2c1NC(=O)CN1CCOCC1
The “hERG current change (%, negative = inhibition) at 10uM” value of the first is higher: 2.23% for the first, -9.08% for the second.

First: O=C(NCCNC(=O)c1cnccn1)c1ccc(Cl)c(Cl)c1
Second: CCOCCNC(=O)c1ccccc1C(=O)NCCOCC
The “hERG current change (%, negative = inhibition) at 10uM” value of the first is lower: -13.3% for the first, -11.1% for the second.

For `COc1cccc(NC(=O)c2cnsn2)c1`, the “hERG current change (%, negative = inhibition) at 10uM” value was 3.19%.

Source: PMC4336329 (PLoS ONE, 2015)
